Assay [1] concerns the target Lysosomal acid glucosylceramidase (Homo sapiens) (UniProt P04062). As to the kind of experiment: Glucocerebrosidase-p2 (AID 348; in the data active means potency below about 10 µM; further: potency means the concentration at half of the fitted maximal effect). Conditions: purified GBA, blue fluorogenic substrate, 40 min. The procedure, abridged: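 Compounds titrated from 0.6 nM upwards against 0.2 nM enzyme in pH 5.9 citric acid/KH2PO4, taurocholate, tween-20; blue fluorogenic substrate 80 uM, 40 min room temperature, stopped and read Ex 365/Em 440 for AC50.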

Assay [2] can be described thus: AP1 Signaling Pathway (AID 357).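 Further: ME-180 reporter cells stimulated with EGF at its EC50 level; on the % scale 0 is the no-effect control and ±100 the full control effect.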 Conditions: ME-180 AP-1-bla reporter, EGF-induced, beta-lactamase ratio, 5 h; at 7.69 µM (top of the series) unless noted. The procedure, abridged:
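First, ME-180 AP-1-bla cells were cultured overnight at 37 °C in low-serum Opti-MEM. Next, titrated compounds with EC50 EGF were incubated 5 hours. Finally, CCF4 was added for 2.5 hours and the 460/530 nm ratio recorded.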

For assay [3], the target named is Cytochrome P450 1A2 (Homo sapiens) (UniProt P05177). The assay can be described thus: p450-cyp1a2 (AID 410; calls by dose curve; further: potency means the concentration at half of the fitted maximal effect;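 on activity change, negative = inhibition: -100% = full effect of reference inhibitor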). Conditions: recombinant CYP1A2, luciferin-ME demethylation, luminescence; series mostly up to 11.4 µM. The procedure, abridged: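 Inhibition was calculated relative to 57 uM furafylline (full inhibition). The reaction used human CYP1A2 at 20nM with Luciferin-ME at its Km, 100uM, driven by an NADPH-regenerating system for 60 min at room temperature.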

Assay [4] is described as follows: NFAT Signaling Pathway (AID 444).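 Further: carbachol stimulus at about its EC50 of 1 µM final; on the % scale 0 is the no-effect control and ±100 the full control effect.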 Conditions: Jurkat NFAT-bla M1, carbachol, beta-lactamase ratio, 5 h; at 7.69 µM (top of the series) unless noted. The procedure, abridged: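 Read-out: CCF4 FRET ratio (460 nm/530 nm) after 1 h RT dye loading, used for %activity and AC50 from titration series. Cells: Jurkat NFAT-β-lactamase/M1 line, treated with compound plus 1 uM carbachol for 5 h, 37 °C.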

Assay [5] in a line: Stat Signaling Pathway (AID 446).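 Further: ME-180 cervical cancer cells given 40 pM IL-6 alongside compound; SIE-controlled beta-lactamase reporter measured as 460/530 nm FRET emission ratio; on the % scale 0 is the no-effect control and ±100 the full control effect.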 Conditions: ME-180 (cervical carcinoma) SIE beta-lactamase reporter, IL-6 stimulated, 5 h; at 7.69 µM (top of the series) unless noted. In outline:
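IL-6/STAT signaling read in ME-180 cells via an SIE beta-lactamase reporter. Stimulus was 40 pM IL-6 (its AC50) for 5 hrs, so both activation and inhibition register.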

For assay [6], the target named is Glucocorticoid receptor (Homo sapiens) (UniProt P04150). The assay can be described thus: GR-GFP Redistribution (AID 450;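 active means compounds whose dose series gives a full or clear partial fitted curve of increased nuclear translocation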; further: potency means the concentration at half of the fitted maximal effect). Conditions: U2OS GR-GFP nuclear translocation, laser cytometry, 2 h.
Assay [7] shares this target. As to the kind of experiment: GR-EFC Redistribution (AID 451; calls by dose curve; further: potency means the concentration at half of the fitted maximal effect). Conditions: CHO-K1 GR-EFC translocation, beta-gal luminescence, 2 h. In outline:
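Translocation of GR-ED fusion to nuclear EA restores b-gal, read by luminescence after 1 h room-temperature detection. Engineered CHO-K1 biosensor cells, 1,000/well, exposed 2 h at 37 C to titrations up to 46 uM final.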

Assay [8] addresses Mitogen-activated protein kinase 10 (Mus musculus) (UniProt Q61831). The assay can be described thus: JNK3 AlphaScreen Assay (AID 530).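 Further: kinase came from lysate of stimulated human HepG2 cells; signal reports phosphorylation of biotinylated GST-cJun 1-79 at Ser73 with 10 µM ATP; on the % scale 0 is the no-effect control and ±100 the full control effect.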 Conditions: JNK3 lysate, c-Jun phosphorylation; series mostly up to 11.4 µM. In outline:
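Room-temperature AlphaScreen kinase assay; pre-activated HepG2 lysate as JNK3 source, biotin-GST-cJun(1-79) substrate, 10 uM ATP, compound 15 min preincubation.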

Assay [9] deals with 3',5'-cyclic-AMP phosphodiesterase 4B (Homo sapiens) (UniProt Q07343). As to the kind of experiment: qHTS Assay for Inhibitors of PDE-IV (AID 607; active means well fitted activation curve with a large enough effect in the main read-out, with a control signal flat, not every such curve was filed as active; further: % of control where 0% means no effect). Conditions: HEK293 ACTOne CNG channel cells, membrane potential fluorescence; series mostly up to 22.9 µM. In outline:
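Live HEK293 cells with a modified cyclic nucleotide-gated (CNG) channel report intracellular cAMP via membrane-potential dye fluorescence (ex 535/em 590 nm). Endogenous PDE-IV was targeted. Compounds were tested at up to 22.9 uM final; RO 20-1724 100 uM served as control.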
On the technique in general: In qHTS, concentration-response curves come from the screen itself.

Unmarked numbers belong to inactive results. Records with an inconclusive call do not appear. Activity calls are given as the source filed them. Unless noted, the call rests on the fitted dose curve; in most records, active means well fitted curve in either direction with a large enough effect (not every such curve was filed as active); inconclusive means small, poorly fitted or top-dose-only effect, or another doubt; inactive means flat fitted curve, though single readings scatter. Residues, ends and D or L forms follow the SMILES beside them.

Chain of Lysosomal acid glucosylceramidase (Homo sapiens) (P04062 whole entry, looked up): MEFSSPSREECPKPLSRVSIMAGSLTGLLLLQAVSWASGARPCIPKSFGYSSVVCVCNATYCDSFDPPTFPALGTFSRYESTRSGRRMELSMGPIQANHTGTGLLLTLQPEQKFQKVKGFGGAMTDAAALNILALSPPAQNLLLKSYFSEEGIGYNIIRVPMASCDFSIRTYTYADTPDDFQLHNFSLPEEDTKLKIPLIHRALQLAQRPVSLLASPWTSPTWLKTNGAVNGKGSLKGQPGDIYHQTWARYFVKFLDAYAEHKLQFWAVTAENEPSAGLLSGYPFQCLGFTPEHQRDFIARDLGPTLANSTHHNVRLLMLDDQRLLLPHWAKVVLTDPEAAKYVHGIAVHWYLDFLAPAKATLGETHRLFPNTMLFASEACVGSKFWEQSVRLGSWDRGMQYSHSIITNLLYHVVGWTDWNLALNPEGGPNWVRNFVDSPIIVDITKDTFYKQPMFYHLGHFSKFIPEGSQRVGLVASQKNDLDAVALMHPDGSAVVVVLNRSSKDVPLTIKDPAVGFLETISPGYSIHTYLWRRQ
Chain of 3',5'-cyclic-AMP phosphodiesterase 4B (Homo sapiens) (Q07343 whole entry, looked up): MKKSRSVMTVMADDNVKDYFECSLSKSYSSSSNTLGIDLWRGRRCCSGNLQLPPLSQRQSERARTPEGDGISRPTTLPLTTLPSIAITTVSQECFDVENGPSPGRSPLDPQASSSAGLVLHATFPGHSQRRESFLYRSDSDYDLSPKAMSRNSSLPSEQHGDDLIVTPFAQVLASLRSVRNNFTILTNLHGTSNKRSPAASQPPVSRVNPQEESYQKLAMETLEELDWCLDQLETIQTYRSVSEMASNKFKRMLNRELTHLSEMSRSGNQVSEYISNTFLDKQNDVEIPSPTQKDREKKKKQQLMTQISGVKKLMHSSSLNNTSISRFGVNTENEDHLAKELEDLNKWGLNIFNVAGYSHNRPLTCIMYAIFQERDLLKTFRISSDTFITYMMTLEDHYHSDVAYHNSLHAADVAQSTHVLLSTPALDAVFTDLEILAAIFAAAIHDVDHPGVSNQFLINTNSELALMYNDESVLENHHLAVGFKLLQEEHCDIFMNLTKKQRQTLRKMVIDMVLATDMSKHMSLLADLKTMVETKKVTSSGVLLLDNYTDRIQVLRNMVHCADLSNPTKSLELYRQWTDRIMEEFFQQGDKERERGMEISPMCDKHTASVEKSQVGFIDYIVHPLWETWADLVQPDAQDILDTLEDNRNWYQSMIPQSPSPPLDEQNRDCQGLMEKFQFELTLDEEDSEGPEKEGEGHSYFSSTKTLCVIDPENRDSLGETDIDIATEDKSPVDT
Chain of Glucocorticoid receptor (Homo sapiens) (P04150 whole entry, looked up): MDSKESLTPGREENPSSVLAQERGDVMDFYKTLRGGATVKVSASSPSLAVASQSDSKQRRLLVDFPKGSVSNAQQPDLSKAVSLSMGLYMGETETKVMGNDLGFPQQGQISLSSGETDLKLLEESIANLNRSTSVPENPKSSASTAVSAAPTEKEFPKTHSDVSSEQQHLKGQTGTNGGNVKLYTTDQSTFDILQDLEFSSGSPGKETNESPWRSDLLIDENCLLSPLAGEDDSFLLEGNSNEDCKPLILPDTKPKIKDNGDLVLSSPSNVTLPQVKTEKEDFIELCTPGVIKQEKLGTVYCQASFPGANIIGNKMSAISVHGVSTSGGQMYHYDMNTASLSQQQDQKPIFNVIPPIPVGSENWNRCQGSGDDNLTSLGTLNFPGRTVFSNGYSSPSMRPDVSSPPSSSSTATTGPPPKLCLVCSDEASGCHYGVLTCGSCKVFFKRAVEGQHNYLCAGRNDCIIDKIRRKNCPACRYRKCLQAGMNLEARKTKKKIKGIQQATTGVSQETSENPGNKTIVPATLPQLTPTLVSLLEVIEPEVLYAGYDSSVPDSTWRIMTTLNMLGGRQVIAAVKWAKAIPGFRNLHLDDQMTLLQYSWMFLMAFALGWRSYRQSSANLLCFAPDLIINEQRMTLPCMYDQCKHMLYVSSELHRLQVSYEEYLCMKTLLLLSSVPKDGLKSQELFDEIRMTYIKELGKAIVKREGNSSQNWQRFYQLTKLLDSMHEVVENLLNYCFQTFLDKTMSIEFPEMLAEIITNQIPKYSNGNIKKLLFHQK
Chain of Cytochrome P450 1A2 (Homo sapiens) (P05177 whole entry, looked up): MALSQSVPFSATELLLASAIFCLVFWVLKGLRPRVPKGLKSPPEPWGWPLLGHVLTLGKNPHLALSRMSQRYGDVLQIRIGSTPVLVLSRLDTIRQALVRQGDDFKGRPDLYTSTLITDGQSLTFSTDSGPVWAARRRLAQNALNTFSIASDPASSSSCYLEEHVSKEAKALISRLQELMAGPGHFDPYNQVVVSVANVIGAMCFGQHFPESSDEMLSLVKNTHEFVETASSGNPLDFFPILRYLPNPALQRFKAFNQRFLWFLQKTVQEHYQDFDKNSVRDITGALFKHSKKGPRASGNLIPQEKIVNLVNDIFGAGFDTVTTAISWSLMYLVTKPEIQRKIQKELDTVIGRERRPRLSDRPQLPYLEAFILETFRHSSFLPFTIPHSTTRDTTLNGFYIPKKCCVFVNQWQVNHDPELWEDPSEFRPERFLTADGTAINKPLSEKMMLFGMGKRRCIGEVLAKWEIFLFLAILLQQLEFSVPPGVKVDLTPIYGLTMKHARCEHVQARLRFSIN

As for `CS[C@@H](CC(=O)O)C(=O)O`, the values for the Potency in assay [1], in assay [6] and in assay [7] were above 11.4 µM, above 46 µM and above 9.22 µM, respectively. The values for the activity change, negative = inhibition in [2] and in assay [4] were 2.29% and 3.57%, respectively. Further, the Potency entry in assay [3], in assay [8] and in assay [9] was “inactive” in each case. Also, in assay [5], the activity, negative = inhibition was 2.44%.

Turning to `NCC(=O)N[C@H](CO)C(=O)O` (HELM PEPTIDE1{G.[dS]}$$$$V2.0), the values for the Potency in [1], in [6] and in assay [7] were above 11.4 µM, above 46 µM and above 9.22 µM, respectively. In addition, the activity change, negative = inhibition was 12.3% in assay [2] and -7.28% in assay [4]. Besides, the Potency entry in [3], in [8] and in assay [9] was “inactive” throughout. Besides, the activity, negative = inhibition in assay [5] is 10.1%.

Regarding `CN1CCN(c2nc3c(c(=O)n(C)c(=O)n3C)n2C)CC1`, the Potency was above 11.4 µM in [1], above 46 µM in assay [6] and above 9.22 µM in [7]. Also, the activity change, negative = inhibition was -1.63% in [2], -16.8% [at 2.29 µM] in [3] and 1.71% in assay [4]. For the same molecule, in assay [5], the activity, negative = inhibition is -1.51%. Besides, the Potency entry in assay [8] and in [9] was “inactive” in each case.

`Clc1ccc2c(NCCNc3ccnc4cc(Cl)ccc34)ccnc2c1`: the Potency in [1] was above 11.4 µM; in assay [3], 5.01 µM (active); in assay [6] it was above 46 µM; in [7] it was above 9.22 µM. For the same molecule, the results for the activity change, negative = inhibition in assay [2] and in [4] were -4.82% and 4.01%, respectively. The activity, negative = inhibition in assay [5] was 9.24%. Moreover, the Potency entry in assay [8] and in assay [9] was “inactive” in each case.

For `O[C@H](COc1ccccc1)CN1CCCCC1`, the Potency in assay [1] is above 11.4 µM; in [6] it was above 46 µM; in [7], above 9.22 µM. For the same molecule, the activity change, negative = inhibition in [2] was -1.24%; in [4], 2.42%. For the same molecule, the Potency entry in assay [3], in assay [8] and in assay [9] was “inactive” throughout. For the same molecule, in assay [5], the activity, negative = inhibition was 10.3%.

As to `NCC(=O)NC1(C(=O)O)CCCC1` (HELM PEPTIDE1{G.[O=C(O)C1(N[*:1])CCCC1]}$$$$V2.0), the figures for the Potency in [1], in assay [6] and in [7] were above 11.4 µM, above 46 µM and above 9.22 µM, respectively. Moreover, the activity change, negative = inhibition in assay [2] was 4.89%; in assay [4], -2.62%. Also, the Potency entry in assay [3], in assay [8] and in assay [9] was “inactive” throughout. In addition, in assay [5], the activity, negative = inhibition was 12.2%.

In the case of `NC(N)=NNC(=O)C(=O)O`, the Potency in assay [1] was above 11.4 µM; in assay [6], above 46 µM; in assay [7], above 9.22 µM. Also, the activity change, negative = inhibition is 2.05% in assay [2] and 4.61% in [4]. The Potency entry in assay [3], in [8] and in assay [9] was “inactive” throughout. Further, in assay [5], the activity, negative = inhibition was 2.14%.

Take `O=C1CN2CCN(CC2)CC(=O)Nc2ccc(cc2)S(=O)(=O)c2ccc(cc2)NC(=O)CN2CCN(CC2)CC(=O)Nc2ccc(cc2)S(=O)(=O)c2ccc(cc2)N1`: the Potency in [1] was above 11.4 µM; in assay [6], above 46 µM; in assay [7], above 9.22 µM. Moreover, the figures for the activity change, negative = inhibition in assay [2] and in [4] were 5.33% and 5.58%, respectively. The Potency entry in assay [3], in [8] and in assay [9] was “inactive” each time. Also, the activity, negative = inhibition in assay [5] is 12.3%.

Regarding `COc1c(NC(C)=O)c2ccccc2c2ccccc12`, the Potency is above 11.4 µM in assay [1], 0.398 µM (active) in [3], above 46 µM in assay [6] and above 9.22 µM in [7]. For the same molecule, the figures for the activity change, negative = inhibition in assay [2] and in [4] were -1.26% and -6.36%, respectively. For the same molecule, the activity, negative = inhibition in assay [5] was 1.8%. In addition, the Potency result in assay [8] and in [9] was “inactive” in each case.

As to `CN1CCCC[C@@H]1CCN1CCCCC1`, the Potency was above 11.4 µM in assay [1], 0.01 µM (active) in [3], above 46 µM in [6] and above 9.22 µM in assay [7]. In addition, the activity change, negative = inhibition is 4.46% in [2] and -9.35% in assay [4]. The activity, negative = inhibition in assay [5] was 3.65%. The Potency entry in [8] and in assay [9] was “inactive” each time.

For the molecule `CC1(C)O[C@H]2[C@@H](c3[nH]nc4c(=O)[nH]c(=O)[nH]c34)OC[C@H]2O1`, the figures for the Potency in assay [1], in [6] and in [7] were above 11.4 µM, above 46 µM and above 9.22 µM, respectively. Besides, the activity change, negative = inhibition is 8.08% in assay [2] and -14.8% in assay [4]. The Potency result in assay [3], in assay [8] and in assay [9] was “inactive” in each case. Besides, the activity, negative = inhibition in [5] was 8.45%.

Take `NC(=S)SCCC(=O)O`: the Potency in [1] is above 11.4 µM; in [3] it was 1.58 µM (active); in [6], above 46 µM; in assay [7], above 9.22 µM. For the same molecule, the activity change, negative = inhibition was 11.1% in assay [2] and 14.5% in assay [4]. Besides, in assay [5], the activity, negative = inhibition was 14.5%. For the same molecule, the Potency entry in assay [8] and in assay [9] was “inactive” each time.

As for `O=C(O)c1ccccc1C1c2ccccc2Oc2ccccc21`, the Potency in assay [1] was above 11.4 µM; in assay [6], above 46 µM; in assay [7], above 9.22 µM. Besides, the activity change, negative = inhibition is 2.36% in assay [2], -20.4% [at 2.29 µM] in assay [3] and 4.13% in [4]. Also, in assay [5], the activity, negative = inhibition was 0.279%. The Potency result in assay [8] and in [9] was “inactive” each time.

On to `CN1CCCN(C)C1c1cc([N+](=O)[O-])ccc1O`, for which the Potency in assay [1] is above 11.4 µM; in [6] it was above 46 µM; in [7] it was above 9.22 µM. Also, the activity change, negative = inhibition in [2] was 7.56%; in [4] it was -23.2%. In addition, the Potency entry in assay [3], in assay [8] and in assay [9] was “inactive” each time. In addition, the activity, negative = inhibition in assay [5] is -0.988%.

For `O=C(O)[C@@H](O)c1ccc(F)cc1`, the Potency is above 11.4 µM in assay [1], above 46 µM in assay [6] and above 9.22 µM in [7]. In addition, the activity change, negative = inhibition in [2] is 26.9%; in assay [4], 11%. The Potency entry in assay [3], in assay [8] and in [9] was “inactive” in each case. In [5], the activity, negative = inhibition is 8.22%.

(Values after PubChem BioAssay (NCATS).)
